IMPase Li cell – cell-permeable IMPase inhibitors with lithium potentiation | CHO-M1 cells, IP1 TR-FRET (IP-One), carbachol + lithium | Potency, µM (doses to about 59.4 µM), inactives show at the highest dose activity, negative = IMPase inhibition, actives largely listed as inhibitors | 210,000 tested, 0.35% active;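 note: IP1 builds up when IMPase is blocked and the TR-FRET signal falls; potency is the fitted concentration of half-maximal effect; plate controls were basal vehicle for no effect and high inhibitor control for full effect; nearly all actives have a fitted effect of over 50% in size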
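CHO cells stably expressing M1 receptor (2000/well) were cultured 16–30 h, then exposed to compounds with a small lithium addition for 30 min at 37C. IP1 was measured by TR-FRET competition; AC50 from Hill fits.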
IMPase inh – membrane-permeable compound that blocks inositol monophosphatase; P97697; CHO-M1 cells, IP1 accumulation, HTRF TR-FRET ratio; inhibition (IP1 accumulation), % at 46.1 µM; 120,000 tested, under 10 active; AID 901; active = well fitted curve in the direction sought with a large enough effect in the signal ratio, not every such curve was filed as active; inconclusive = small, poorly fitted or top-dose-only effect, or a change in a side signal; inactive = no such curve, though single readings can be large or run the other way; the % refers to the signal ratio;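 note: cells stimulated with carbachol in lithium chloride buffer; plate controls were DMSO basal wells for no effect and reference inhibitor wells for full effect; higher means more IMPase inhibition seen as more IP1 and lower FRET ratio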
Target sequence (P97697 whole entry, looked up): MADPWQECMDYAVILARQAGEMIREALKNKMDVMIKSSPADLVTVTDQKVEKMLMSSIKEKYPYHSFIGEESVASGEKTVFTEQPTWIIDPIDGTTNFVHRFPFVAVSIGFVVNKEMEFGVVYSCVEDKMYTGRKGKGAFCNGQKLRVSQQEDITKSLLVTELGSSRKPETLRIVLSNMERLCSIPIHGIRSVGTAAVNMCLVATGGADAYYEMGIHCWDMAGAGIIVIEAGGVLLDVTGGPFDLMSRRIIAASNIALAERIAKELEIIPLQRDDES
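Seeded CHO-M1 cells were dosed with compound at up to 46 uM, stimulated with carbachol for 30 min, then lysed in IP-One detection reagents. Higher IP1 lowers the TR-FRET signal.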
ALDH1A1 block – ALDH1A1 (human) enzyme inhibition; Purified ALDH1A1, NADH fluorescence, propionaldehyde substrate; AID 1030; 220,000 tested, 7.3% active; Potency, µM (titrated, usually from 75.3 µM), inactives show at the highest dose activity, negative = inhibition, most hits filed as inhibitors; P00352; active = well fitted inhibition curve with a large enough effect, not every such curve was filed as active; inconclusive = small, poorly fitted or top-dose-only effect, or another doubt; inactive = no such curve, though single readings can be large or run the other way;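 note: potency is the fitted concentration of half-maximal effect; plate controls were no enzyme wells and a reference inhibitor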
HPGD block – HPGD (human) dehydrogenase inhibition | purified HPGD, NADH fluorescence kinetic, PGE2 substrate | 150,000 tested, 4.3% active | Potency, µM, for the others: top-dose activity change, negative = inhibition, hits mostly inhibitors; active = well fitted inhibition curve with a large enough effect, not every such curve was filed as active; inconclusive = small, poorly fitted or top-dose-only effect, or another doubt; inactive = no such curve, though single readings can be large or run the other way; note: potency is the fitted concentration of half-maximal effect
Target sequence (P15428 whole entry, looked up): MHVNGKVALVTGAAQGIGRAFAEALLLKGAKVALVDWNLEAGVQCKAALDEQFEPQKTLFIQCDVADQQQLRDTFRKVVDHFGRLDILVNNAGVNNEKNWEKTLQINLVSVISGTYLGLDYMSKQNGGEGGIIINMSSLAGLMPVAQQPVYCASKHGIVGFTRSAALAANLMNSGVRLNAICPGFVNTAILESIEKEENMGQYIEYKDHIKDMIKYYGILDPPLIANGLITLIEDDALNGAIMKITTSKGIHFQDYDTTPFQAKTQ
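NADH formation kinetics: reaction with 30 uM PGE2 and 1 mM NAD+ (final), 20 nM enzyme, Tris-HCl pH 8 with Tween 20, after 15 min compound preincubation at room temperature. Fluorescence change, last versus first of five reads.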
NPSR antag – neuropeptide S receptor (human) antagonism, cAMP; Q6W5P4; 220,000 tested, 1% active; CHO-NPSR cells, cAMP TR-FRET, antagonist mode; Potency, µM (highest dose often 38.3 µM), for inactives: at the top dose activity change, negative = inhibition, actives largely listed as inhibitors; note: potency is the fitted concentration of half-maximal effect; nearly all actives have a fitted effect of over 50% in size
ALOX12 inhib – 12-hLO (ALOX12) enzyme inhibition; 150,000 tested, 0.12% active; AID 1452; purified 12-hLO, xylenol orange hydroperoxide absorbance; Potency, µM (doses to about 57.1 µM), without a hit: at the highest dose activity change, negative = inhibition, most hits filed as inhibitors; note: potency is the fitted concentration of half-maximal effect; nearly all actives have a fitted effect of over 55% in size
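Purified human 12hLO (150 nM), preincubated 15 min with compound, then 40 uM arachidonic acid for 30 min, room temperature, Hepes pH 7.0 with 0.01% Triton X-100. Hydroperoxide detected by ferrous iron/xylenol orange; 573/405 nm absorbance ratio gives reaction progress.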
Numbers without * were called inactive; ? = inconclusive; . = not tested or not shown; ! = a repeat was not active; [ ] = dose if it differs, or a comment. Rows were chosen to be rich in hits. Some 8.9% of all compounds tested hit in one or more screens of this group. Unless noted, calls come from the whole dose curve; as a rule, active = well fitted curve in the direction sought with a large enough effect; inconclusive = small, poorly fitted or top-dose-only effect, or another doubt; inactive = no such curve, though single readings can be large; an effect the other way counts as inactive or inconclusive. Unless noted, % is set by controls: 0 for no effect and ±100 for the full control effect.

SMILES	IMPase Li cell	IMPase inh	ALDH1A1 block	HPGD block	NPSR antag	ALOX12 inhib
O=C1c2ccc(Oc3ccc4c(c3)C(=O)N(CCCCO)C4=O)cc2C(=O)N1CCCCO	11%[38.3 µM]	15	?	-29%	-12%[46.1 µM]	3%
CCOCCOC(=O)C1=C(C)N(C)C(=O)NC1c1ccccc1Cl (stereo unspecified)	-1%[38.3 µM]	11	8%	-3%	3%[46.1 µM]	0%
O=c1c(-c2ccc(Cl)cc2)nc2cnc(Nc3ccccc3)nc2n1C1CC1	-2%	.	32%	.	.	.
Oc1ccc(C=Nc2ccc3ncccc3c2)c(O)c1	5%[38.3 µM]	27	28µM*	?	15%[7.67 µM]	-29%
O=C(NCc1cccs1)c1nc2c(nnn2Cc2ccc(F)cc2)c(=O)[nH]1	1%	?	-1%	14µM*	2%[46.1 µM]	-7%
O=C(Nc1ccc2oc(-c3ccncc3)nc2c1)c1ccccc1F	?	-15	?	?	-6%[46.1 µM]	1%
Cc1ccc(NC(=O)c2sc3nc4c(c(-c5ccco5)c3c2N)CCC4)cc1	?	3	4.5µM*	-24%	?	-29%
Cc1ccc(-c2noc(C3CCCN(S(=O)(=O)c4ccc5ccccc5c4)C3)n2)o1 (stereo unspecified)	6%[38.3 µM]	9	24µM*	20µM*	-17%[46.1 µM]	2%
CCN(CC)CCN1C(=O)C(O)=C(C(=O)c2sc(C)nc2C)C1c1cccnc1 (stereo unspecified)	19%[38.3 µM]	2	?	-19%	-6%[46.1 µM]	1%
CN(C(=O)CSc1nnc(Cc2ccccc2F)n1N)C1CCS(=O)(=O)C1 (stereo unspecified)	6%[38.3 µM]	-2	-2%	-1%	-3%[46.1 µM]	2%
COc1ccc(C2/C=C\CN(C(=O)Nc3ccccc3-c3ccccc3)CC(=O)N2Cc2ccc(F)cc2)cc1 (stereo unspecified)	.	.	.	.	10µM*	.
CC(C)c1ccc(NC(=O)C(c2ccccc2)N(C)C(=O)c2cnccn2)cc1 (stereo unspecified)	1%	.	10µM*	.	-15%	.
Cc1ccc(-c2noc(CCC(=O)NCC3CCCO3)n2)cc1 (stereo unspecified)	16%[38.3 µM]	-1	-5%	18µM*	-7%[46.1 µM]	-2%
COc1cccc(CN(C)C(=O)c2cccnc2SC)c1OC	-3%	.	1%	.	5%	.
COc1ccc(NC(=S)NC(C)c2ccncc2)cc1OC (stereo unspecified)	-2%	.	1%	.	3%	.
O=C(O)CCCN1C(=O)/C(=C/c2ccc(-c3nc4ccccc4s3)o2)SC1=S	15%	4	?	18µM*	?	2%
Cc1ccccc1OCCN1C(=O)c2ccccc2C1=O	9%[38.3 µM]	0	8%	28µM*	-23%[46.1 µM]	-6%
CCOc1ccc(NC(=S)/C(=C(\[O-])c2ccc(C)c([N+](=O)[O-])c2)[n+]2ccccc2)cc1	45%[38.3 µM]	6	11µM*	?	-22%[46.1 µM]	-6%
CC(NC(=O)c1ccccc1)c1nc2ccccc2n1Cc1ccc(C#N)cc1 (stereo unspecified)	29%[38.3 µM]	8	5%	-1%	-11%[46.1 µM]	3%
CC(Nc1n[nH]c(=O)[nH]c1=O)C(=O)N/N=C/c1cccs1 (stereo unspecified)	1%	.	9%	.	10%	.
COc1cc(C(C[N+](=O)[O-])c2c(C)[nH]c3ccccc23)ccc1O (stereo unspecified)	3%	.	?	1%	-15%	-6%
CCCCNCc1cc2ccccc2o1	.	.	.	.	18%	.
O=C(COc1ccccc1[N+](=O)[O-])N1CCC(Cc2ccccc2)CC1	1%	.	-15%	.	0%	.
Cc1cc(-c2n[nH]c(=S)n2/N=C/c2cccs2)n[nH]1	1%	.	-6%	?	-5%	2%
COc1ccc(CNC(=O)C(c2cccs2)N(Cc2ccco2)C(=O)Cc2cccs2)cc1 (stereo unspecified)	15%	9	2µM*	-17%	-23%[46.1 µM]	2%
O=C(Nc1ccc(Br)cc1)N1CCCCCCC1	-8%[38.3 µM]	1	0%	-9%	11%[46.1 µM]	-3%
CCOC(=O)C(=O)/C(=C\N(C)C)c1onc(-c2ccccc2Cl)c1C(=O)OC	3%[38.3 µM]	0[1.84 µM]	?	14µM*	-9%[46.1 µM]	0%
Cc1cc(Cl)cc(Cl)c1OCC(=O)NCc1ccco1	-6%[38.3 µM]	1	?	25µM*	-4%[46.1 µM]	?
